According to PubChem BioAssay AID1964107 (National Center for Advancing Translational Sciences (NCATS), 2024):
Out of some 31,000 compounds screened, about 360 (1.2%) were called active. Entries that show only a call come without a potency. Another 8% or so got no clear call; they are omitted. This is one part of a sample in which actives are shown more often than they occur. Calls follow the shape of the full dose curve.

molecular target: Polyprotein P1234 (Chikungunya virus (strain S27-African prototype)) (UniProt Q8JUX6); experiment: Primary qHTS for inhibitors of NSP2Pro chikungunya virus (CHIKV); details: FRET peptide cleavage, fluorescence 1 h; series mostly up to 24.9 µM; also: nearly all actives have a fitted effect of over 60% in size
Sequence (Q8JUX6 whole entry, looked up): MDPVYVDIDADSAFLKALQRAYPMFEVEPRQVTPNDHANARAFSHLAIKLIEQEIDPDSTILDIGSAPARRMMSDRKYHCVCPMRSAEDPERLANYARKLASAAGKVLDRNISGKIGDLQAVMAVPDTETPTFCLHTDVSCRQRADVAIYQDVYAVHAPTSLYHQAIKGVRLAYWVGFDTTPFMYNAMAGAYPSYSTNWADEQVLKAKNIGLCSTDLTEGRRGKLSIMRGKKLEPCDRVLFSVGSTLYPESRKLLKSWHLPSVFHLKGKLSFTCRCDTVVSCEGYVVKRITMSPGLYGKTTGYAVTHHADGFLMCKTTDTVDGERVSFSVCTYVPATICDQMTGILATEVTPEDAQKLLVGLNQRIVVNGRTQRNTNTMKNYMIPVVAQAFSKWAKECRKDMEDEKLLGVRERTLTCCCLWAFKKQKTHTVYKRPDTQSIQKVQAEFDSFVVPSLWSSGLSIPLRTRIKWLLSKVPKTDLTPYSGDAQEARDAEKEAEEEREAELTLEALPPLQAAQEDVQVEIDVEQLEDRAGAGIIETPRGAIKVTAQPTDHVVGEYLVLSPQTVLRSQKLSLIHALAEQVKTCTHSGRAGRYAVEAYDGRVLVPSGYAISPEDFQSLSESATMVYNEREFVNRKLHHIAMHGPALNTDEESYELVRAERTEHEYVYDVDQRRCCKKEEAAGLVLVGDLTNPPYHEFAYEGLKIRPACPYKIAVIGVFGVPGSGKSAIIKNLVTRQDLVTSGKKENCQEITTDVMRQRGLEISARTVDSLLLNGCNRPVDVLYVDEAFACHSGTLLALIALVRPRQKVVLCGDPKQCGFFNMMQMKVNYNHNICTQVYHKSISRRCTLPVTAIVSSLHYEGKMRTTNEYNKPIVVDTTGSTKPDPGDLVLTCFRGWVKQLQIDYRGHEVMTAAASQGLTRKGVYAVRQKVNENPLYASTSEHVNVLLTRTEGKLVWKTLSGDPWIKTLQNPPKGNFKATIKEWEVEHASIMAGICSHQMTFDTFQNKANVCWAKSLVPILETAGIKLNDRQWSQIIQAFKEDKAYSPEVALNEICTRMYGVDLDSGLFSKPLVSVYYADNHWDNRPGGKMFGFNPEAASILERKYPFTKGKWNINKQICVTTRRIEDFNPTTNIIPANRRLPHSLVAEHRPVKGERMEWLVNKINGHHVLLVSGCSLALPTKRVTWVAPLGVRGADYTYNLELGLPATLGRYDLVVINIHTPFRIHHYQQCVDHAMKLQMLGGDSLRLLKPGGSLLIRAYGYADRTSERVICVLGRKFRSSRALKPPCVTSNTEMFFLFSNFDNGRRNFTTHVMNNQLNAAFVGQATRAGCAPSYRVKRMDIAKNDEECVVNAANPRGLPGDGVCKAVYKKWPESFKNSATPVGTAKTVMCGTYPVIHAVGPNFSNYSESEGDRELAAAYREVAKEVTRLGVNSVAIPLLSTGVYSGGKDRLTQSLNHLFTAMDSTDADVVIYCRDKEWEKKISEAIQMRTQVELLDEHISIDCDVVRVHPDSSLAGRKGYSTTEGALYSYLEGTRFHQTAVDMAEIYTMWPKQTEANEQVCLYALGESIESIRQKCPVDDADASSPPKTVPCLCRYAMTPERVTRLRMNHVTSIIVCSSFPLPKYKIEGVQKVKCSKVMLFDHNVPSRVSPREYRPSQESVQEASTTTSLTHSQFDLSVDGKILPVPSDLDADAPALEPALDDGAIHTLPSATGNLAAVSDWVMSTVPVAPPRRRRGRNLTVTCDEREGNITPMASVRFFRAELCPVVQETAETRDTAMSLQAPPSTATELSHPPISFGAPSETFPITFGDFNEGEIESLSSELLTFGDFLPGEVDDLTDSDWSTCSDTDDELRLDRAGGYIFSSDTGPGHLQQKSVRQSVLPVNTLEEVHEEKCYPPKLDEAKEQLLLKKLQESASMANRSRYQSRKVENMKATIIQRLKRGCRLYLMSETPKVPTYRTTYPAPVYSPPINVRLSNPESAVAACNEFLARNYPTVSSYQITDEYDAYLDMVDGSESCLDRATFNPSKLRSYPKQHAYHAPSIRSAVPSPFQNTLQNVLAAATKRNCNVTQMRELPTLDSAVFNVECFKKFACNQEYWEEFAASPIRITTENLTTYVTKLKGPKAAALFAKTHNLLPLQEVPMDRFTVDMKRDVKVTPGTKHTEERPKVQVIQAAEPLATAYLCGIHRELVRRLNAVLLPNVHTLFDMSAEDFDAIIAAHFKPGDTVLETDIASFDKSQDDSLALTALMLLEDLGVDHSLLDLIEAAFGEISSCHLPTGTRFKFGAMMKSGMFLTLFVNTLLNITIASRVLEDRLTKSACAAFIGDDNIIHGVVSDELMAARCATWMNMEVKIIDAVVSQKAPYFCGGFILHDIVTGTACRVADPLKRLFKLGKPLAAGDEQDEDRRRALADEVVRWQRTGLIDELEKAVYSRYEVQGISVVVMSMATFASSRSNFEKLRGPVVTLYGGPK
Text: PI: Natalia J. Martinez Ph.D. National Center for Advancing Translational Sciences (NCATS), National Institute of Health (NIH), Rockville, Maryland Chikungunya virus (CHIKV) is a mosquito-borne RNA virus that has emerged as one of the most important global arboviral threats in the last decade. Although the first CHIKV vaccine has recently been FDA approved for use in healthy adults at increased risk, to date, there are no available antiviral drugs for CHIKV infection. CHIKV nsP2 protease plays a crucial role in the processing of the viral polypeptide precursor to release enzymes required for viral replication, thus making it a promising drug target for antiviral discovery. Here, we established a high-throughput pipeline to identify small molecule inhibitors of nsP2 proteolytic activity. The pipeline is composed of a suite of 1,536-well in vitro assays to support quantitative high-throughput (qHTS) screening campaigns. Specifically, we developed a fluorescence resonance energy transfer (FRET)-based assay using a fluorogenic peptide substrate encompassing an endogenous cleavage site and purified recombinant protease domain (nsP2pro). Using this assay, we interrogated ~37,000 small molecules, including those in drug repurposing libraries as well as chemically diverse and medicinal chemistry-friendly compounds. Hits were selected for follow-up validation against full-length nsP2 and an additional peptide. FRET-based 1,536-well assays for papain, hepatitis C virus NS3-4A, and human furin proteases were implemented to characterize compound selectivity. […] Novel compounds were identified to be potential nsP2 inhibitors and molecular docking analyses were performed to explain the binding mode of selected hits. In vitro antiviral activity was evaluated for a subset of compounds using a high-throughput CHIKV infection assay. To our knowledge, the pipeline presented here is unprecedented for CHIKV antiviral discovery research.
PROTOCOL TABLE (as described by Inglese J, Shamu CE and Guy RK. 2007) SEQUENCE No. (e.g., 1, 2, 3, etc.); […] (e.g., Cells, Incubation, Reagent, etc.); VALUE; DESCRIPTION. 1; Control / Compound; 20 nL; Echo 655 acoustic dispenser, Greiner 1536-well solid bottom black plate. 2; Enzyme; 4 uL; BioRAPTR FRD liquid dispenser (Beckman Coulter). 3; Incubation; 15 min; room temperature. 4; Reagent; 4 uL; 2.5 uM Peptide 2 substrate. 5; Incubation; 1 hr; room temperature. 6; Detection; Fluorescence; WiewLux microplate reader (PerkinElmer), 525 nm excitation, 598/25 nm emission. NOTES (numbers refer to sequence numbers above). 1. Briefly, 20 nL DMSO, positive control ZnAc (20nM final concentration), and test compounds were transferred into a 1,536-well solid bottom black plate (789176-F, Greiner One) via Echo 655 acoustic dispenser (Beckman Coulter). For primary screens, compounds were tested at 7 concentrations, 1:3 dilution points ranging from 25 uM to 34 nM. Follow-up confirmatory screens were carried out at 11 concentrations, 1:3 dilution points from 25 uM to 0.42 nM. 2. Four uL nsP2pro enzyme mix (150 nM final concentration) in 10 mM Tris-HCl pH 8.0 with 0.01% Tween 20 assay buffer was dispensed into the plate using a BioRAPTR FRD liquid dispenser (Beckman Coulter). 3. The plate was incubated at room temperature (protected from light) for 15 min 4. Four microliter of peptide 2 substrate (2.5 uM final concentration) in assay buffer was added to the plate. 5. After 1 hour, plates were immediately read on a ViewLux high-throughput CCD imager (Exposure = 10 sec, Gain = High, Speed = Slow, Binning = 2X). The above assay was also incorporated in the NCATS HTS facility41, which allowed for robotic liquid and compound dispensing, microplate handling, and fluorescence reading.. REFERENCE: Inglese J, Shamu CE and Guy RK, Reporting data from high throughput screening of small molecule libraries, Nature Chemical Biology, 2007, 3(8): 438-441. doi.org/10.1038/nchembio0807-438.
Potency is read from the fitted curve at half-maximal effect.

SMILES | Potency
Cc1cc(C(=O)NC2CC(c3cc(=O)[nH]cn3)C2)cc(S(N)(=O)=O)c1C (stereo not given) | inactive
CNC(=O)[C@@H]1C[C@@H](O)CN1C1CCN(C(=O)C2(c3ccccc3)CC2)CC1 | inactive
O=C(NCC(c1ccco1)S(=O)(=O)c1cccs1)c1ccc(F)cc1 (stereo not given) | inactive
CN1CCN(C(=O)c2ccc(-c3cnc4c(O)ccc(C(=O)O)c4c3)cc2)CC1 | inactive
Cc1ccc(Cl)cc1NC(=O)/C(C#N)=C\c1cn(Cc2ccc(F)cc2)c2ccccc12 | inactive
COc1cccc(Nc2ccc(N3CCN(C(C)=O)CC3)cc2)c1OC | inactive
COc1ccccc1CC(=O)N1CCc2c(nc3cc(-c4ccccc4Cl)[nH]n3c2=O)C1 | inactive
COc1ccc(C(=O)Nc2cccc(C(=O)OCc3cc(=O)n4c5c(sc4n3)CCCC5)c2)cc1 | inactive
C=CC(=O)c1ccc2ccccc2c1 | 9.88 µM (active)
CS(=O)(=O)c1ccc(OC[C@H]2C[C@@H](NC(=O)c3ccccc3)[C@H](O)[C@@H]2O)cc1 | inactive
O=c1cc(-c2cccnc2)oc2c(-c3cccc(CO)c3)nccc12 | inactive
Cc1ccc(NC(=O)CSc2nc3c(c(=O)[nH]2)CN(Cc2ccc4c(c2)OCO4)CC3)cc1C | inactive
O=C(Nc1ccc2ncnc(N3CCCCC3)c2c1)C1CCCCC1 | inactive
C[C@H]1CC[C@@H]2N(C1)C[C@@H]1[C@H]([C@@H](O)[C@H](O)[C@]3(O)[C@H]1C[C@@]14OC5(O)[C@@H](C[C@@H](O)[C@@H]31)[C@]4(C)CC[C@@H]5O)[C@]2(C)O | inactive
Cc1nn(Cc2ccccc2)c(C)c1[C@@H]1C=C[C@@H](NC(=O)NC(C)C)C1 | 14.1 µM (active)
CCCN1CCc2nc(N3CCN(C)CC3)ncc2C1 | inactive
CC(C)c1nccn1CCCNc1nc(-c2ccncc2)nc2c1cnn2C | inactive
CCCCNc1nc(C)nc2c1nc(-c1ccccc1)n2CCCCN(CC)CC | inactive
O=C(NCC(c1ccc2c(c1)OCO2)N1CCN(c2ccccc2)CC1)C(=O)Nc1ccccc1F (stereo not given) | inactive
COCCCN1CCC(NC(=O)c2cc(Cl)c(N)c3c2OCC3)CC1 | inactive
COc1cc(OC)c(NC(=O)c2ccc(Cc3cc4c(cc3C)C(C)(C)CCC4(C)C)o2)c(OC)c1 | 11.1 µM (active)
CCN(CC)c1cc(CCC(=O)NCc2cc(F)ccc2F)ccn1 | inactive
COc1ccc(/C=C2/C(=O)Nc3ccccc32)cc1O | inactive
O=C(Cn1nc(C2CC2)ccc1=O)NCCc1ccccc1 | inactive
CCCNC(=O)C(CC)n1nc(CC)n2c(cc3oc(C)cc32)c1=O (stereo not given) | inactive
